# Screening data (PubChem BioAssay)
# In the library only some 2.3% were active in any assay of this set; here they are far more common.
# C diff growth: C. difficile growth inhibitors, primary screen, HTS; Clostridium difficile clinical isolate growth, OD600, 24 h; active compounds read low; growth activity, negative = inhibition, % at 16 µg/mL (by protocol); 86,000 tested, 0.25% active; AID 1259249, 2017;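 active = mean growth activity at or below -80% and every replicate also at or below -80%; inconclusive = mean at or below -80% but some replicate above -80%; inactive = mean growth activity above -80%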;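 note: 0% = DMSO wells and -100% = levofloxacin 16 µg/mL wells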
# Pf Dd2 inh: P. falciparum Dd2 growth inhibitors, primary screen, SYBR Green fluorescence, single dose replicates; activity change, % at 10 µM; 94,000 tested, 2.3% active; 72 h; active compounds read low; in the data active = activity change below about -80%; inconclusive = no clear call, values can overlap the other calls
# Numbers without * were called inactive; ? = inconclusive; nt = no result shown.
SMILES,C diff growth,Pf Dd2 inh
C[C@@H]1CN([C@H](C)CO)C(=O)CCCn2nncc2CO[C@@H]1CN(C)Cc1cccc(O)c1,nt,-19
CO[C@H]1CN(C)C(=O)c2cc(NC(=O)Cc3ccccc3)ccc2OC[C@@H](C)N(C(=O)c2ccccc2F)C[C@H]1C,nt,-68
C[C@H]1CN([C@@H](C)CO)C(=O)c2cccc(NS(=O)(=O)c3ccccc3)c2O[C@@H]1CN(C)Cc1ccc(C(=O)Nc2ccccc2N)cc1,-2,-54
C[C@@H]1CN([C@H](C)CO)C(=O)c2cc(NC(=O)C3CCCCC3)ccc2O[C@@H](C)CCCCO[C@@H]1CN(C)S(=O)(=O)c1cccs1,6,-84*
C[C@@H]1CN([C@H](C)CO)C(=O)c2cc(NC(=O)NC3CCCCC3)ccc2O[C@@H](C)CCCCO[C@@H]1CN(C)S(=O)(=O)c1ccc(F)cc1,19,-84*
O=C(NCC[C@@H]1CC[C@H](NC(=O)C2CC2)[C@@H](CO)O1)Nc1ccc(C(F)(F)F)cc1,-94*,-38
CCCNC(=O)N1CC2(CCN(S(=O)(=O)c3ccccc3)CC2)c2c(n(C)c3cc(OC)ccc23)[C@H]1CO,10,-20
C[C@@H]1CCCCO[C@H](CN(C)Cc2ccccc2)[C@@H](C)CN([C@@H](C)CO)C(=O)c2cc(NS(=O)(=O)c3ccc(Cl)cc3)ccc2O1,2,-43
Cc1ccc(S(=O)(=O)N(C)C[C@@H]2OCCCC[C@@H](C)Oc3ccc(NC(=O)Nc4ccc(F)cc4)cc3C(=O)N([C@@H](C)CO)C[C@@H]2C)cc1,nt,-85*
O=C(O)C[C@@H]1CC[C@H](NC(=O)CCN2CCCCC2)[C@@H](CO)O1,5,21
N#C[C@@H]1[C@H](c2ccccc2C2=CCCCC2)[C@@H](CO)N1C(=O)c1cccc(F)c1,-10,-94*
COc1ccc2c3c([nH]c2c1)[C@H](CO)N(Cc1cc(F)ccc1F)CC31CCN(C(=O)CN(C)C)CC1,-3,-81*
COc1ccccc1C#Cc1ccc([C@H]2[C@@H](CO)N(C(=O)C3CC3)[C@H]2C#N)cc1,15,?
O=C(C1CCCC1)N1CC2(C1)[C@@H](c1ccccc1)[C@@H](CO)N2Cc1ccc(Cl)cc1,12,-16
C[C@@H]1CN([C@H](C)CO)C(=O)c2c(c3ccccc3n2C)-c2ccccc2CO[C@H]1CN(C)C(=O)Nc1ccccc1C(F)(F)F,19,-45
COc1ccc(S(=O)(=O)N(C)C[C@@H]2Oc3ncc(-c4ccncc4)cc3C(=O)N([C@H](C)CO)C[C@H]2C)cc1,2,-60
COc1cccc(-c2ccc3c(c2)[C@@H]2[C@@H](CCN2C(=O)C2CCCC2)[C@@H](CO)N3)c1,-7,-77
C[C@@H]1CCCCO[C@H](CN(C)S(=O)(=O)c2ccccc2)[C@H](C)CN([C@@H](C)CO)C(=O)c2cc(NC(=O)C3CCCCC3)ccc2O1,-3,-73
C[C@@H]1CN([C@H](C)CO)C(=O)c2c(c3ccccc3n2C)-c2ccccc2CO[C@@H]1CN(C)S(=O)(=O)c1ccccc1F,1,-71
C[C@H](CO)N1C[C@H](C)[C@H](CN(C)C(=O)Cc2ccccn2)Oc2cc(C#Cc3ccccc3)ccc2S1(=O)=O,-7,-85*
COc1ccc2c3c([nH]c2c1)[C@H](CO)N(C(=O)CN(C)C)CC31CCN(C(=O)c2cccnc2)CC1,1,33
C[C@@H]1CN([C@H](C)CO)S(=O)(=O)c2ccc(/C=C/c3ccccc3)cc2O[C@H]1CN(C)C(=O)Nc1cc(F)ccc1F,11,-84*
O=C(Nc1ccccc1F)N1CC(=O)N2[C@H](CO)[C@@H](c3ccc(-c4ccccc4)cc3)[C@H]2C1,-7,-84*
CN1[C@H](C(=O)NCCN2CCCCC2)[C@@H](CO)[C@@H]2Cn3c(ccc(-c4ccc(F)cc4)c3=O)[C@@H]21,1,-9
O=C(C[C@@H]1C=C[C@@H](NS(=O)(=O)c2ccc(F)cc2)[C@@H](CO)O1)NCc1ccncn1,nt,16
SMILES,C diff growth,Pf Dd2 inh
CCCNC(=O)N1CC2(CN(C(=O)C3CCCC3)C2)c2c([nH]c3cc(OC)ccc23)[C@H]1CO,0,-25
Cc1ccc(S(=O)(=O)N(C)C[C@@H]2OCCCC[C@@H](C)Oc3ccc(NC(=O)Nc4ccc(F)cc4)cc3C(=O)N([C@H](C)CO)C[C@@H]2C)cc1,nt,-84*
C[C@H]1CN([C@@H](C)CO)C(=O)c2cc(NC(=O)C3CC3)ccc2O[C@H]1CN(C)Cc1ccc(C(=O)Nc2ccccc2N)cc1,17,-53
O=C(NCC[C@H]1CC[C@H](NS(=O)(=O)c2ccc(Cl)cc2)[C@@H](CO)O1)Nc1ccc(F)cc1,-5,12
C[C@@H]1CCCCO[C@@H](CN(C)S(=O)(=O)c2ccc(F)cc2)[C@H](C)CN([C@@H](C)CO)C(=O)c2cc(NC(=O)Nc3ccc4c(c3)OCO4)ccc2O1,9,-19
COc1ccccc1-c1ccc2c(c1)O[C@@H](CN(C)S(=O)(=O)c1ccccc1)[C@@H](C)CN([C@H](C)CO)S2(=O)=O,14,-51
Cc1cc(C(=O)Nc2cccc3c2O[C@H](CN(C)Cc2ccc(C(=O)Nc4ccccc4N)cc2)[C@@H](C)CN([C@@H](C)CO)C3=O)n(C)n1,-2,-87*
C[C@@H]1CN([C@@H](C)CO)C(=O)c2c(c3ccccc3n2C)-c2ccccc2CO[C@H]1CN(C)C(=O)c1cc(Cl)cc(Cl)c1,-3,-83*
COc1ccc(NC(=O)N(C)C[C@H]2OCc3ccccc3-c3c(n(C)c4ccccc34)C(=O)N([C@@H](C)CO)C[C@H]2C)c(OC)c1,-16,-89*
C[C@@H]1CCCCO[C@@H](CN(C)CC2CC2)[C@H](C)CN([C@@H](C)CO)C(=O)c2cc(NC(=O)Nc3ccc4c(c3)OCO4)ccc2O1,5,-52
COc1ccc(S(=O)(=O)N(C)C[C@@H]2OCc3ccccc3-c3c(n(C)c4ccccc34)C(=O)N([C@@H](C)CO)C[C@@H]2C)cc1,nt,-87*
COc1ccc(S(=O)(=O)Nc2ccc3c(c2)CC(=O)N([C@H](C)CO)C[C@H](C)[C@H](CN(C)Cc2ccc(C(=O)Nc4ccccc4N)cc2)O3)cc1,-4,-81*
C/C=C/c1ccc([C@@H]2[C@@H](CO)N3C(=O)CN(Cc4ccccc4)C[C@H]23)cc1,1,34
C[C@H](CO)N1C[C@H](C)[C@H](CN(C)C)OCCCC[C@H](C)Oc2ccc(NC(=O)Cc3ccccc3)cc2C1=O,-3,9
COc1ccc(C#Cc2cccc(-c3nc(C(=O)O)cc4c3[C@H](CCO)N(S(=O)C(C)(C)C)C4)c2)cc1OC (stereo not given in full),-4,nt
